This passage reports sensor-assay potency score (higher = more potent) results from the OligoGym collection.
Note: reference of the scale not given here.

One experiment addresses COX4I2. The experiment can be described thus: pooled miR-30 sensor sort-seq; sequence = guide strand. The settings on record: shRNA.
Take TCTCATTGAACTGGAGCCGGTA: the sensor-assay potency score (higher = more potent) is -1.09. TCAGCGTTGAGTTCTGTGCAGA: the sensor-assay potency score (higher = more potent) is -0.281.

The sequence TTCTTCTCATAGTCCCAGCGGG had a sensor-assay potency score (higher = more potent) of -0.678. Sequence TTCATGTCCAGCATGCGCTGCA came in with a sensor-assay potency score (higher = more potent) of 0.312. The same measure, in the same setting: the value for TTCCTCAGCACCAAGCTCCAGG was -0.515; that for AAAGGTCTCATTGAACTGGAGC was -0.86; that for TCGTCCGTCAAGGTGATCGGCT was -1.37.

TGAAGAAGAAGACACAACCCAT: the sensor-assay potency score (higher = more potent) is -0.804. As for TAGGGGGACATCTTCCCCCCAC, the sensor-assay potency score (higher = more potent) is -1.04. For the sequence TTGAGTTCTGTGCAGAAGGGCT, the sensor-assay potency score (higher = more potent) is -0.914. The same measure, in the same setting: the figure for TTCATCTCCGCAAAGGTCTCAT is -0.117.

Turning to TCCACCTTTCCTCAGCACCAAG, the sensor-assay potency score (higher = more potent) is -2.06.

The target of another experiment is COX6B2. The description is as above. The settings on record: shRNA.
In turn, TTCTTGATCTGCTCGTTCCAGC showed a sensor-assay potency score (higher = more potent) of -0.0146.

The sequence TCCCGTTCTTGATCTGCTCGTT came in with a sensor-assay potency score (higher = more potent) of -0.329.

For the sequence TTACGGATCTGGTTCTGGCTGG, the sensor-assay potency score (higher = more potent) came out at 0.238.

In turn, TTGATCTGCTCGTTCCAGCTCT yielded a sensor-assay potency score (higher = more potent) of -0.259.

Take TGGTAGTCCAGGAAGTTCTGGT: the sensor-assay potency score (higher = more potent) was -0.611. TGATCTGCTCGTTCCAGCTCTC displayed a sensor-assay potency score (higher = more potent) of -0.561. In turn, TTCCAGCTCTCCACCCAGCTGA showed a sensor-assay potency score (higher = more potent) of -0.84. On the same count and under the same terms, the figure for TACACGCGGAAATAGTACTCGC is -0.697. In turn, TCGTTCCAGCTCTCCACCCAGC yielded a sensor-assay potency score (higher = more potent) of -1.49. As to TACGGATCTGGTTCTGGCTGGG, the sensor-assay potency score (higher = more potent) is -0.241.

The sequence TAGTCCAGGAAGTTCTGGTAGC gave a sensor-assay potency score (higher = more potent) of -0.67. Sequence TAGTACTCGCAGGGCTGCGTGC displayed a sensor-assay potency score (higher = more potent) of -1.22.
